# Experimental data: PubChem BioAssay AID463173 (ICCB-Longwood Screening Facility, Harvard Medical School, 2010)
# In all, about 52,000 compounds went through this assay and about 4,300 (8.3%) were called active. Shown is part of a subset that was picked to be rich in actives. A number with no mark means an inactive call. Rule as the data show it: active = survival mostly below about 52% (no sharp cut-off); inactive = mostly above about 56%.
# Test system: DeltatarO mutant
# Assay: S. aureus survival, RN4220 and DeltatarO strains – OD600, teichoic acid synthesis inhibitors, primary screen (AID 463173)
# Conditions: S. aureus RN4220 wild type/DeltatarO growth, OD600, 18 h, active compounds read low, screened at 18.75 µg/mL (by protocol)
row,SMILES,survival
1,COc1ccccc1NC(=O)C1=C(C)NC2=C(C(=O)CCC2)C1c1cc2c(cc1Br)OCO2 (stereo not given),44% (active)
2,CCOc1ccc(NC(=O)Cn2c(CCC(=O)O)ccc2-c2ccc(C)cc2)cc1,65%
3,COC(=O)c1cc2oc3ccccc3c2n1Cc1nc(-c2ccc(Cl)cc2)oc1C,91%
4,CSc1nn(Cc2ccc(F)cc2)c(N)c1S(=O)(=O)c1ccc(Cl)cc1,101%
5,CC(C)(C)C1CCc2c(sc(NC(=O)c3ccc(Cl)cc3)c2C(=O)NCc2ccco2)C1 (stereo not given),86%
6,CCCOc1cccc(C(=O)Nc2cc(-c3ccccc3)no2)c1,65%
7,CCc1ccc(CSc2nc(-c3ccc(OC)cc3)nc3c2Cc2c(CO)cnc(C)c2O3)cc1,72%
8,CCS(=O)(=O)c1cccc(C(=O)Nc2ccc(-c3nc4ccccc4s3)c(O)c2)c1,85%
9,CCSc1nc2c([nH]c3ccccc32)c(=O)n1-c1ccc(OC)cc1,46% (active)
10,Cc1ccc(NC(=O)CSc2nncn2C)c(C)c1,75%
11,CCOc1ccc2nc(NC(=O)c3nc(SCc4ccc(C)cc4)ncc3Cl)sc2c1,54%
12,Cc1cccc(Cn2nnc3c(=O)[nH]c(C4CCCN(C(=O)c5ccc(C(C)(C)C)cc5)C4)nc32)c1 (stereo not given),18% (active)
13,Cc1[nH]c(=O)[nH]c(=O)c1NC(=O)c1ccccc1,88%
14,Cn1c(CNC(=O)CSc2n[nH]c(-c3ccccc3Cl)n2)nc2ccccc21,75%
15,Cc1ccc(-n2nc(C(=O)Nc3ccc(C)c(F)c3)c3c4ccccc4n(C)c3c2=O)cc1,92%
16,Cc1cccc2sc(N(Cc3cccnc3)C(=O)CCS(=O)(=O)c3ccccc3)nc12,89%
17,Cc1ccc(C)c(N2CCN(C(=O)c3ccc4c(c3)N(Cc3ccc(F)cc3)C(=O)c3ccccc3S4=O)CC2)c1 (stereo not given),101%
18,O=S(=O)(c1ccc2[nH]c3c(c2c1)CCCCC3)N1CCN(c2ccccc2)CC1,91%
19,Cc1cccc(C)c1Nc1c(-c2ccsc2)nc2cccc(C)n12,54%
20,COc1ccc2c(c1)c1c(c(=O)n(-c3ccccc3C)c(=O)n1CC(=O)NCc1ccc(C)cc1)n2C,75%

row,SMILES,survival
1,CN(C)c1ccc(C2C=C(c3ccccc3)Nc3nnnn32)cc1 (stereo not given),52%
2,CCCC(=O)N1CC(=O)Nc2ccc(Cl)cc2C1c1ccc(F)cc1 (stereo not given),50%
3,COc1ccc(NC(=O)Cn2cc(C(=O)c3ccc(C)c(C)c3)c(=O)c3cc(OC)ccc32)cc1,72%
4,N#Cc1c(NC(=O)c2cc3nc(-c4ccc(Br)cc4)cc(C(F)(F)F)n3n2)sc2c1CCCC2,32% (active)
5,COc1ccc(NC(=O)CSc2nc3cc(OC)c(OC)cc3c3nc(-c4ccccc4)nn23)cc1Cl,123%
6,COc1ccc(Oc2c(C(F)(F)F)oc3c(CN4CCCC(C)C4)c(O)ccc3c2=O)cc1 (stereo not given),68%
7,CCN(CC)C(=O)C1CCN(C(=O)c2cnn(-c3ccccc3)c2-n2cccc2)CC1,83%
8,CCOC(=O)c1ccc(NC(=O)c2cc3c(n(-c4ccc(C)cc4)c2=O)CC(C)(C)CC3=O)cc1,153%
9,CCOc1cccc(C(=O)Nc2ccc3oc(-c4ccncc4)nc3c2)c1,70%
10,O=C(Nc1ccccc1F)C(c1ccccc1)N1Cc2ccccc2C1=O (stereo not given),72%
11,CCc1ccccc1NC(=O)c1cc2nc(-c3ccc(Br)cc3)cc(C(F)(F)F)n2n1,84%
12,CCOC(=O)C1CCCN(C(=O)c2ccc3c(c2)sc2nc(-c4cccc(OC)c4)cn23)C1 (stereo not given),77%
13,Cc1cccc(CN2C(=O)c3ccccc3Sc3ccc(C(=O)NCc4ccco4)cc32)c1,102%
14,O=C(NC1CCN(C(=O)Nc2cccc(F)c2)CC1)c1ccco1,88%
15,COc1ccc(N2CC(C(=O)Nc3ccccc3-c3nc(-c4ccc(C)cc4)no3)CC2=O)cc1 (stereo not given),54% (active)
16,Cc1ccc(C(CC(=O)NCC2(c3ccccc3)CCCC2)c2ccccc2)c(O)c1 (stereo not given),101%
17,CCN(C(=O)CSc1nc2ccccc2n1CC(=O)Nc1ccccc1C)c1ccccc1,-5% (active)
18,CCOc1ccc(/C=C(\C#N)C(=O)NCc2ccco2)cc1OC,113%
19,O=C(O)CCn1nnc(-c2cccs2)n1,103%
20,Cc1ccc(CCNC(=O)CCn2nc(-c3ccc(C)cc3)ccc2=O)cc1,94%

row,SMILES,survival
1,CCCN1CCN(CCCNC(=O)c2ccc3c(c2)sc2nc(-c4ccc(OCC)cc4)cn23)CC1,28% (active)
2,COc1cc2c(cc1OC)C(COc1ccc3c(C)cc(=O)oc3c1)N(C(=O)c1ccc(C)c(C)c1)CC2 (stereo not given),74%
3,Cc1ccc(-c2cnc(NCc3c(F)cccc3Cl)n2C)cc1,-4% (active)
4,CC(=O)N1CCN(C(=O)C(=O)Nc2c3c(nn2-c2ccc(Cl)cc2)CSC3)CC1,-1% (active)
5,COc1ccccc1NC(=O)C1CCC(CNS(=O)(=O)c2ccc3c(c2)CC(C)N3C(C)=O)CC1 (stereo not given),58%
6,Cc1csc(N(C)C(=O)CSc2nnc(COc3cccc4ccccc34)o2)n1,56%
7,Cc1ccc(OCC(=O)Nc2ccc3nc(SCc4ccccc4)sc3c2)cc1,81%
8,CCc1ccccc1-n1nnc(-c2nc(-c3ccccc3F)no2)c1C,102%
9,CCc1nn(CC(=O)N2CCN(c3cccc(C)c3C)CC2)c(=O)c2cc3sccc3n12,134%
10,O=C(c1ccccc1Cl)n1cc(Cl)cn1,95%
11,Cc1cccc(CNC(=O)C2CCN(c3nnc(-n4c(C)ccc4C)s3)CC2)c1,95%
12,CCOCCCNC(=O)c1cc2c(=O)n(C)c3ccccc3c2n1C,86%
13,COc1cccc(NC(=O)CN(C)S(=O)(=O)c2cccs2)c1,108%
14,Cc1ccc(-c2onc(C)c2C)cc1S(=O)(=O)N1c2ccccc2CC1C (stereo not given),79%
15,CCC(C)Nc1nc(OC(C(F)(F)F)C(F)(F)F)nc(N(CC)CC)n1 (stereo not given),80%
16,Cc1ccccc1OCCCCn1c(CCNC(=O)C(C)(C)C)nc2ccccc21,36% (active)
17,O=C(NCc1ccc(F)cc1)c1ccc2oc(=O)n(Cc3ccccc3)c2c1,-2% (active)
18,COc1cccc(N2CC(NC(=O)c3ccc4c(c3)OCO4)CC2=O)c1 (stereo not given),92%
19,COc1cccc(N2CC(NC(=O)C3CCCCC3)CC2=O)c1 (stereo not given),144%
20,COc1cc(NS(=O)(=O)c2cc3[nH]c(=O)[nH]c3cc2C)cc(OC)c1OC,37% (active)
